Results as given in PubChem BioAssay (NCI).
Compounds without any hit were thinned out: in the full panel of roughly 83,000, 20% have a hit.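 96-well plates, one dose, 48 hours. Percent growth reported; active if below 10.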 Values without a mark were called inactive. Activity calls are given as the source filed them.

Test system: NCI-H522 lung
Test: NCI-60 one-dose screen, 48 h (100 = growth as untreated, 0 = no growth, -100 = all killed)
Settings: 10 µM unless noted

Row | SMILES | growth
1 | Clc1nc(N2CCC[N+]3(CC2)CC[N+]2(CCCNCC2)CC3)nc(N2CCC[N+]3(CC2)CC[N+]2(CCCNCC2)CC3)n1 (stereo not given) | 94%
2 | O=C(Nc1ccccc1CNc1nc(Nc2ccc(OCCN3CCCC3)cc2)ncc1Cl)NC1CCCCC1 | 113%
3 | Cc1nc2c(c(-c3ccccc3)n1)Cc1c(ccc3ccccc13)O2 | 100%
4 | COC(CCP(=O)(c1ccccc1)c1ccccc1)(C(=O)c1ccccc1)c1ccccc1 (stereo not given) | 28.9%
5 | Nc1ncc(-c2ccc3ncnc(N4CCc5cc(F)c(Cl)cc54)c3c2)cc1C=O | 26.7%
6 | CC(C)(C)n1cc(-c2ccnc(NCCNS(=O)(=O)c3ccc(C(F)(F)F)cc3)c2)c(-c2ccccc2)n1 | 85.9%
7 | Clc1ccc(C2=Nn3c(nnc3-c3cc(Cl)cc(Cl)c3Cl)SC2)cc1 | 21.4%
8 | O=C(NC1CCCCCC1)c1ccc2c(=O)n3c(nc2c1)CCCCC3 | 103%
9 | C=C1C(=O)O[C@H]2[C@H]1CC/C(CNC(=O)/C=C/c1cc(OC)c(OC)c(OC)c1)=C\CC[C@@]1(C)O[C@@H]21 | -93.5% (active)
10 | Cc1c(CC(=O)Nc2ccccc2)nnn1-c1ccccc1 | 93.4%
11 | CCn1c2ccccc2c2cc(C(O)c3cccc4ncccc34)ccc21 (stereo not given) | 8.82% (active)
12 | CSc1nc(CC(C)C)c(C#N)c(=O)n1C | 39.2%
13 | Oc1c(Cl)cc(Cl)c2ccc(CN3CCNCC3)nc12 | 67.8%
14 | CO[C@H]1CC(c2ccc[nH]2)=N[C@]12O[C@@H](C)C[C@@H]1CCCCCCCc3ccc([nH]3)[C@H]12 | 20.8%
15 | Nc1c(C(=O)c2ccc(Cl)cc2)sc(Nc2ccccc2)c1-c1nc2ccccc2s1 | 7.38% (active)
16 | Cn1nc(-c2ccc(Cl)cc2)nc2c(=O)n(C)c(=O)nc1-2 | -75.4% (active)
17 | Cc1ccc(C2=Nc3c(N)nc(N)nc3NC(c3cccc(Nc4ccnc5cc(C(F)(F)F)ccc45)c3)C2)cc1 (stereo not given) | 11.9%
18 | COC(=O)[C@H](C)NC(=O)c1ccc(NC(=O)c2[nH]c(C)c(Cl)c2Cl)c(OCCN)c1 | 107%
19 | CC(C)=CC(=O)C1C(=O)c2ccccc2C1=O | 87.2%
20 | C=CCn1c(SCC(=O)Nc2ccc(C(=O)/C=C/c3ccc(Cl)cc3)cc2)nnc1-c1ccc(Cl)c(Cl)c1 | 66.5%

Row | SMILES | growth
21 | CC(C)n1cc(C2=C(c3cccc4ccccc34)C(=O)NC2=O)c2cc(Br)ccc21 | 79.9%
22 | CC1(C)C2=C(C(=O)N1Cc1ccccc1)C(c1ccco1)N(C(=O)C1CCC1)CCN2 (stereo not given) | 93.8%
23 | COc1cc(OC)cc(C(=O)Nc2cnc(Nc3ccc(N4CCOCC4)nc3)nc2Oc2ccc(C(F)(F)F)cc2)c1 | 77.1%
24 | C=C(c1ccc(C(=O)O)c(F)c1)c1cc2c(cc1C)C(C)(C)C=CC2(C)C | 61.5%
25 | O=C1c2c(c3c4cc(F)ccc4oc3c3[nH]c4ccccc4c23)C(=O)N1O | 30.5%
26 | CCCN1C(=O)N(CCC)C2C1NC(=S)N2/N=C/C=C/c1ccccc1OC (stereo not given) | -11.3% (active)
27 | O=C(Nc1ccccc1)Nc1ccccc1CNc1nc(Nc2ccc(OCCN3CCCC3)cc2)ncc1Cl | 58.6%
28 | O=C1NC(=O)C(=Cc2cc(-c3ccc(Cl)cc3)n(-c3ccccc3)n2)C(=O)N1 | 103%
29 | COc1ccc(-c2nc3cc(C(=O)NC4CCCCC4)ccc3n2C2CCCCC2)cc1 | 73.5%
30 | O=c1ccc2c(ccc3ncccc32)o1 | 96%
31 | CC/C(=C(/c1ccc(Cl)cc1)c1ccc(OCCN(CC)CC)cc1)c1ccc(OC)cc1 | 66.6%
32 | COc1ccc(N2C(=O)/C(=C/C(Cl)=C/c3ccc([N+](=O)[O-])cc3)SC2=S)cc1 | -42.5% (active)
33 | CCOC(=O)CC1CSC(N/N=C(/C)c2cccc(C(F)(F)F)c2)=N1 (stereo not given) | 82.2%
34 | CSc1nc(N)c2c(n1)NC(c1ccccc1)C1CCc3ccccc3C1=N2 (stereo not given) | 45.9%
35 | COc1cc2cc(Oc3ccc(NC(=O)Nc4ccc(F)c(C(F)(F)F)c4)cc3)c(C)nc2cc1OCCN1CCCCC1 | -66.6% (active)
36 | O=C(Nc1ncc(Cc2ccccc2)s1)c1cc(-c2ccccc2)nc2ccccc12 | 87.6%
37 | CN1CCN(Cc2ccc(NC(=O)c3cncc(C#Cc4cnc(N)c5ncccc45)c3)cc2Cl)CC1 | 85.2%
38 | COc1c(O[C@@H]2OC(CO)[C@H](O)[C@H](O)C2O)cc2oc3cc(O)c(CC=C(C)C)c(O)c3c(=O)c2c1CC=C(C)C (stereo not given in full) | 64.6%
39 | COc1cccc(-c2cc(-c3ccc(Nc4nc(Nc5ccc(Cl)cc5)nc(Nc5ccc(Cl)cc5)n4)cc3)nc(N)c2C#N)c1 | 87.4%
40 | O=C(NCCN1CCOCC1)c1cncnc1Nc1ccc2c(ccn2Cc2ccccn2)c1 | 83.7%
